Compound activity (PubChem)
Only some compounds are listed: those with a hit (about 10% of all), similar ones and a draw of the others.
Lamin A splicing – qHTS Assay for Modulators of Lamin A Splicing. HeLa LMNA splicing GFP/RFP minigene ratio, 48 h. 200,000 compounds, 0.01% hits. Potency, µM (highest dose often 46.1 µM), inactives show at the highest dose ratio change, negative = inhibition, actives largely listed as inhibitors. AID 1487, 2009; active means well fitted inhibition curve with a large enough effect in the signal ratio, with a control signal flat, not every such curve was filed as active; inconclusive means small, poorly fitted or top-dose-only effect, or effect the other way, or a change in a side signal; the % refers to the signal ratio; further: potency means the concentration at half of the fitted maximal effect
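S3 HeLa stable clones carrying a lamin A-EGFP splicing minigene plus DsRed2 were seeded at 600 cells/well in Opti-MEM with 2% FBS, pin-dosed and incubated 48 h at 37°C. Acumen cytometry (488 nm) gave the GFP/RFP total-intensity ratio.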
ALDH1A1 block – qHTS Assay for Inhibitors of Aldehyde Dehydrogenase 1 (ALDH1A1); Aldehyde dehydrogenase 1A1 (Homo sapiens), P00352; Purified ALDH1A1, NADH fluorescence, propionaldehyde substrate; Potency, µM (top dose mostly 75.3 µM), without a hit: at the top dose activity, negative = inhibition, actives largely listed as inhibitors; 220,000 compounds, 7.3% hits; AID 1030, 2008;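 further: potency means the concentration at half of the fitted maximal effect; plate controls were no enzyme wells and a reference inhibitor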
Target sequence (P00352 whole entry, looked up): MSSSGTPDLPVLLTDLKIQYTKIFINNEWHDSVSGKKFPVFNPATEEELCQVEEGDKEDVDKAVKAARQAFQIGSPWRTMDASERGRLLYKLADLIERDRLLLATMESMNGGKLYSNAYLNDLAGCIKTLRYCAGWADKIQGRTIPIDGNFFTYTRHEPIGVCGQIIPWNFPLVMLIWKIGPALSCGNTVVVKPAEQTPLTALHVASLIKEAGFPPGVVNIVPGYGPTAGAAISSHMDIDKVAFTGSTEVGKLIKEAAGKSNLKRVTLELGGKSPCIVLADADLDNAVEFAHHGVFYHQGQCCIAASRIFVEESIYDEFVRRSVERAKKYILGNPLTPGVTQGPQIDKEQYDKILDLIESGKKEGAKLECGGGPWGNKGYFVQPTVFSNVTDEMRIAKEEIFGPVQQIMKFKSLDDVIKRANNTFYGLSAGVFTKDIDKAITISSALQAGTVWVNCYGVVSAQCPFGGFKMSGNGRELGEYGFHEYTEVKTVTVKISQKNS
HPGD inh – qHTS Assay for Inhibitors of HPGD (15-Hydroxyprostaglandin Dehydrogenase); 15-hydroxyprostaglandin dehydrogenase [NAD(+)] (Homo sapiens), P15428; purified HPGD, NADH fluorescence kinetic, PGE2 substrate; Potency, µM, inactives show at the top dose activity change, negative = inhibition, actives largely listed as inhibitors; 150,000 compounds, 4.3% hits; AID 894, 2007; further: potency means the concentration at half of the fitted maximal effect
Target sequence (P15428 whole entry, looked up): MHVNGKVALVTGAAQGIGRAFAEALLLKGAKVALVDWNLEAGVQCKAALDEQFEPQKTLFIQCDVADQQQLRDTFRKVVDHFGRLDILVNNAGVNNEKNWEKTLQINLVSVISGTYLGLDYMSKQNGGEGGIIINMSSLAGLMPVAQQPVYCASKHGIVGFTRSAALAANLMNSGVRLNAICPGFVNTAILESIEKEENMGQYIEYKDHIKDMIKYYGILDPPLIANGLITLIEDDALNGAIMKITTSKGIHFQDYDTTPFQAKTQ
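20 nM HPGD preincubated 15 min at room temperature with compound in 50 mM Tris-HCl pH 8, 0.01% Tween 20. Started with 1 mM NAD+ and 30 uM prostaglandin E2; NADH fluorescence (360/450 nm) read 5 times over 30-s intervals, last minus first.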
PNC inhibitor – High Content Assay for Compounds that inhibit the Assembly of the Perinucleolar Compartment; activity change (PNC), negative = inhibition, % at 10 µM; PC3M PTB-GFP, PNC prevalence imaging, 16 h; stronger effect = lower value; 140,000 compounds, 3.1% hits;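 active means readout at or below -70, meaning at least 70% loss of cells showing the perinucleolar compartment, a nuclear body marking cancer cells; inconclusive means readout between -30 and a set limit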;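 further: plate controls were DMSO wells for no effect and camptothecin positive control wells for full effect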
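Compounds are pinned in duplicate onto adhered PC3M cells stably expressing GFP-tagged PTB and incubated 16 h at 37 C. Cells are then fixed, nuclei stained with Hoechst, and PNC-positive cells counted.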
12-hLO inh – qHTS Assay for Inhibitors of 12-hLO (12-human lipoxygenase). Polyunsaturated fatty acid lipoxygenase ALOX12 (Homo sapiens), P18054. 150,000 compounds, 0.12% hits. purified 12-hLO, xylenol orange hydroperoxide absorbance. Potency, µM (titrated, usually from 57.1 µM), for the others: top-dose activity change, negative = inhibition, usual class: inhibitors; active means well fitted inhibition curve with a large enough effect; inconclusive means small, poorly fitted or top-dose-only effect; further: potency means the concentration at half of the fitted maximal effect; nearly all actives have a fitted effect of over 55% in size
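Hydroperoxide output read as Fe(III)-xylenol orange absorbance, 573-to-405 nm ratio, after 30 min reaction with 40 uM arachidonic acid. Enzyme: 150 nM purified human 12hLO, 15 min compound preincubation; 25 mM Hepes pH 7.0, room temperature.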
The depositor's hits bear a star; [ ] = dose if it differs, or a comment. Unless noted, the call rests on the fitted dose curve; in most records, active means well fitted inhibition curve with a large enough effect (not every such curve was filed as active); inconclusive means small, poorly fitted or top-dose-only effect, or another doubt; inactive means no such curve, though single readings can be large or run the other way. Unless noted, on the % scale 0 is the no-effect control and ±100 the full control effect.

Results for C=CCN1C(=O)C(C)(C)Nc2ccccc21 ?
Lamin A splicing: 6.7%; ALDH1A1 block: -3.9%; HPGD inh: -6.0%; PNC inhibitor: inconclusive; 12-hLO inh: -1.6%

Results for CC1CC(C)CN(CC(=O)NCCc2ccc(S(N)(=O)=O)cc2)C1 (configuration not stated) ?
Lamin A splicing: -8.4%[46 µM]; ALDH1A1 block: 18.4%

Results for CCOC(=O)c1ccccc1Nc1cc(C)nc2nc(C)nn12 ?
Lamin A splicing: -3.2%; ALDH1A1 block: 5.4%; HPGD inh: 2.24µM*; PNC inhibitor: -9.5; 12-hLO inh: -4.2%

How did CCN1CCN(Cc2nc3c(c(=O)n(C)c(=O)n3C)n2Cc2ccccc2Cl)CC1 do in these assays?
Lamin A splicing: 2.2%; ALDH1A1 block: -0.3%; HPGD inh: -11.0%; PNC inhibitor: -18.5; 12-hLO inh: 0.3%

How did O=C(NCC1CCCO1)c1ccc(N2CCCCC2)nc1 (configuration not stated) do in these assays?
Lamin A splicing: -8.3%; ALDH1A1 block: inconclusive; HPGD inh: 14.1µM*; PNC inhibitor: 6.7; 12-hLO inh: 0.1%

What do the screens show for `O=C(CSc1nc2ccccc2c(=O)n1-c1ccccc1)N/N=C/C=C/c1ccccc1[N+](=O)[O-]`?
ALDH1A1 block: 2.82µM*

What do the screens show for `CC1=NN(c2ccccc2)C(=O)C1(C)[N+](=O)[O-]` (configuration not stated)?
Lamin A splicing: 0.2%; ALDH1A1 block: 11.5%; HPGD inh: -11.6%; PNC inhibitor: 5.4; 12-hLO inh: -4.0%

What do the screens show for `CC(=O)N1N=C(c2ccncc2)CC1c1ccccc1O` (configuration not stated)?
ALDH1A1 block: -6.0%

What do the screens show for `O=C(CSc1ccccc1C(=O)O)c1ccc([N+](=O)[O-])cc1`?
Lamin A splicing: 3.9%[46 µM]; ALDH1A1 block: 15.8µM*

Results for O=[N+]([O-])/C=C/c1cn(Cc2ccccc2)c2ccccc12 ?
Lamin A splicing: 121.3%; ALDH1A1 block: 15.8µM*; HPGD inh: -24.9%; PNC inhibitor: 18.6; 12-hLO inh: -6.9%

Results for CCOC(=O)N1CCN(C(=O)CN(c2cc(Cl)ccc2OC)S(=O)(=O)c2ccccc2)CC1 ?
Lamin A splicing: 16.1%; ALDH1A1 block: 25.1µM*; HPGD inh: -5.2%; PNC inhibitor: 40.7; 12-hLO inh: -8.5%

What do the screens show for `CCCN1C(=O)/C(=C/c2ccc(C)o2)NC1=S`?
ALDH1A1 block: 7.08µM*

How did CCN(CC)c1ccc(/C=N/NS(=O)(=O)c2ccc(C)c([N+](=O)[O-])c2)cc1 do in these assays?
Lamin A splicing: -6.8%; ALDH1A1 block: 20µM*; PNC inhibitor: inconclusive; 12-hLO inh: -6.7%

Results for Cc1oc2cc(OCc3cnn(-c4ccccc4)c3)ccc2c(=O)c1Oc1ccccc1F ?
Lamin A splicing: -7.4%; ALDH1A1 block: 5.01µM*; HPGD inh: -18.0%; PNC inhibitor: -2.1; 12-hLO inh: 1.5%

What do the screens show for `O=C1CC(Sc2cccs2)C(=O)N1c1ccccc1` (configuration not stated)?
Lamin A splicing: 15.1%[46 µM]; ALDH1A1 block: 12.6µM*

Results for CCCN1Cc2cccc(C(=O)NCc3ccc(C)cc3)c2C1=O ?
Lamin A splicing: 1.1%[46 µM]; ALDH1A1 block: -7.4%

Results for COc1ccc(-c2nc(C)sc2C)cc1 ?
Lamin A splicing: 8.7%; ALDH1A1 block: inconclusive; HPGD inh: 28.2µM*; PNC inhibitor: 15.1; 12-hLO inh: -4.3%

Results for O=C1C2C3C=CC(C3)C2C(=O)N1c1ccc2ccccc2n1 (configuration not stated) ?
Lamin A splicing: -1.1%; ALDH1A1 block: -4.8%; HPGD inh: -18.4%; PNC inhibitor: inconclusive; 12-hLO inh: -0.8%

Results for O=C(NC1CC(=O)N(c2ccc(Cl)cc2)C1)c1ccc(S(=O)(=O)N2CCCC2)cc1 (configuration not stated) ?
Lamin A splicing: -9.7%[46 µM]

How did COc1ccc(O)c(N)c1 do in these assays?
Lamin A splicing: 14.3%[46 µM]; ALDH1A1 block: 25.1µM*

Results for CCOC(=O)C1=C(c2ccccc2)NC(=S)NC1c1ccc(Cl)c([N+](=O)[O-])c1 (configuration not stated) ?
Lamin A splicing: inconclusive; ALDH1A1 block: 0.708µM*; HPGD inh: -23.9%; PNC inhibitor: -22.2; 12-hLO inh: inconclusive

How did COc1nsnc1NS(=O)(=O)c1ccc(NC(=S)NC(=O)c2cccnc2)cc1 do in these assays?
ALDH1A1 block: 20µM*

What do the screens show for `O=[N+]([O-])c1cc(S(=O)(=O)Nc2ccccc2)ccc1N1CCN(c2ccc(O)cc2)CC1`?
Lamin A splicing: inconclusive; ALDH1A1 block: 31.6µM*; HPGD inh: -19.8%; PNC inhibitor: 37.1; 12-hLO inh: -24.8%

What do the screens show for `CC1CCCCC1NC(=O)CCCn1c(=S)[nH]c2ccccc2c1=O` (configuration not stated)?
ALDH1A1 block: 2.2%

What do the screens show for `O=C(COC(=O)Cn1cnc2ccccc21)NCCc1ccccc1`?
Lamin A splicing: -8.1%; ALDH1A1 block: -5.6%; HPGD inh: -7.1%; PNC inhibitor: -83.5*; 12-hLO inh: -1.0%

How did O=C1/C(=C/c2cccnc2)Oc2cc(OS(=O)(=O)c3ccc(Cl)cc3)ccc21 do in these assays?
Lamin A splicing: 6.8%; ALDH1A1 block: 1.58µM*; HPGD inh: -23.0%; PNC inhibitor: inconclusive; 12-hLO inh: -4.0%

How did CCOC(=O)CN1C(=O)S/C(=C/c2ccc(OC)c([N+](=O)[O-])c2)C1=O do in these assays?
Lamin A splicing: -7.7%; ALDH1A1 block: 12.6µM*; HPGD inh: 15.8µM*; PNC inhibitor: -24.0; 12-hLO inh: 0.7%

What do the screens show for `COCCNC(=O)C(=O)N/N=C(\C)CC(=O)Nc1cccnc1`?
Lamin A splicing: -6.1%[46 µM]; ALDH1A1 block: -7.8%

What do the screens show for `COc1ccc(N=C(C)C2=C(O)CSC2=O)cc1`?
Lamin A splicing: 2.9%; ALDH1A1 block: inconclusive; HPGD inh: -14.6%; PNC inhibitor: 18.5; 12-hLO inh: 7.8%

How did O=C(NCc1ccco1)c1csc(Nc2ccccc2Cl)n1 do in these assays?
Lamin A splicing: inconclusive; ALDH1A1 block: inconclusive; HPGD inh: 15.8µM*; PNC inhibitor: -117.3*; 12-hLO inh: -3.0%

Results for COc1cc(/C=N/NC(=O)c2nc(-c3ccccc3)n(-c3ccccc3)n2)ccc1O ?
Lamin A splicing: -6.7%; ALDH1A1 block: -0.6%; HPGD inh: -19.6%; PNC inhibitor: 44.2; 12-hLO inh: -5.6%

What do the screens show for `Cc1cc(C(=O)N[C@@H](c2ccccc2)[C@]2(C)C[C@H]2[C@@H](C)C(=O)Nc2ccc3ccccc3c2)n(C)n1`?
ALDH1A1 block: inconclusive; HPGD inh: -6.4%; 12-hLO inh: inconclusive

How did O=C(COC(=O)c1ccccc1)NCC1CCCO1 (configuration not stated) do in these assays?
Lamin A splicing: 1.3%; ALDH1A1 block: -6.7%; HPGD inh: -29.6%; PNC inhibitor: -6.9; 12-hLO inh: 2.7%
